Measured values from PubChem BioAssay (NCATS).
Results filed as inconclusive are left out. The source made the active and inactive calls. Unless noted, calls come from the whole dose curve.

Legend:
[1] = qHTS for Inhibitors of the Functional Ribonucleoprotein Complex (vRNP) of Lassa (LASV) Arenavirus: LASV Primary Screen - GLuc reporter signal (AID 1347082; calls by dose curve; tested in HEK293 reporter line; note: nearly all actives have a fitted effect of over 60% in size)
[2] = qHTS for Inhibitors of the Functional Ribonucleoprotein Complex (vRNP) of Lassa (LASV) Arenavirus: Viability assay - alamar blue signal for LASV Primary Screen (AID 1347083; calls by dose curve; tested in HEK293 reporter line; note: nearly all actives have a fitted effect of over 80% in size)
[3] = qHTS for Inhibitors of the Functional Ribonucleoprotein Complex (vRNP) of Lymphocytic Choriomeningitis Arenaviruses (LCMV): Viability assay - alamar blue signal for LCMV Primary Screen (AID 1347085; calls by dose curve; tested in HEK293 reporter line; note: nearly all actives have a fitted effect of over 80% in size)
[4] = target: Nucleoprotein (Lymphocytic choriomeningitis virus (strain Armstrong)) (UniProt P09992); assay: qHTS for Inhibitors of the Functional Ribonucleoprotein Complex (vRNP) of Lymphocytic Choriomeningitis Arenaviruses (LCMV): LCMV Primary Screen - GLuc reporter signal (AID 1347086); note: nearly all actives have a fitted effect of over 70% in size
Sequence of Nucleoprotein (Lymphocytic choriomeningitis virus (strain Armstrong)) (P09992 whole entry, looked up): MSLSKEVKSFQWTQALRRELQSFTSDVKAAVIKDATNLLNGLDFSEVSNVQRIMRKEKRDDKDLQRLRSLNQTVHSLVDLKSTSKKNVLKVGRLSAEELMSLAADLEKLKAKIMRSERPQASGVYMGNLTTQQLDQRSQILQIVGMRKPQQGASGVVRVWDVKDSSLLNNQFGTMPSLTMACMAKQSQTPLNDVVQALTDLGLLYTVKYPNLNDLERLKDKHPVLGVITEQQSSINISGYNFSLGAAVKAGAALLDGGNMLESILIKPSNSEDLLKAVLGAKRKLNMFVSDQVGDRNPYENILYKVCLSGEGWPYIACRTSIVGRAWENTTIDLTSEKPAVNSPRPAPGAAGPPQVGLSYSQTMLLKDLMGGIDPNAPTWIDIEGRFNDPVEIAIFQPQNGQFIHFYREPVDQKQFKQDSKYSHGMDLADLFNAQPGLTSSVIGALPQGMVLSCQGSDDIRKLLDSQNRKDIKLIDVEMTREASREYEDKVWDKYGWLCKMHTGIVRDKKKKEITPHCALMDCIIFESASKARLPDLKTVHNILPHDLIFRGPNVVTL

Measured: Potency
Note: series mostly up to about 57 µM.

O=C1N[C@@H](Cc2c[nH]c3ccccc23)C(=O)N[C@H]1Cc1ccccc1
inactive: all assays above

C=CC(=O)CCCCC
inactive: all assays above

O=P(O)(O)OC[C@H]1O[C@](O)(COP(=O)(O)O)[C@@H](O)[C@@H]1O
inactive: all assays above

C/C=C(/C)C(=O)OC1Cc2c(ccc3ccc(=O)oc23)OC1(C)C (stereo not given)
inactive: all assays above

Cn1c2ccccc2c(=O)c2c(O)cccc21
inactive: all assays above

COC(=O)c1cc(=O)cc(C(=O)OC)o1
inactive: all assays above

CC1=CC2OC3CC4OC(=O)C=CC=CC(=O)OCCC(C)C(O)C(=O)OCC2(CC1)C4(C)C31CO1 (stereo not given)
inactive: all assays above

COc1cc(-c2cc(=O)c3c(O)cc(O)cc3o2)ccc1O
inactive: all assays above

CC1NC(C(=O)O)Cc2c1[nH]c1ccccc21 (stereo not given)
inactive: all assays above

COc1cc2ccc(=O)oc2cc1O
inactive: all assays above

Cn1c(=O)c(-c2ccccc2)c(O)c2ccccc21
inactive: all assays above

CCCCCCCCCCCCCCCCCCOS(=O)(=O)O
inactive: all assays above

COc1cc2c(cc1CC=C(C)C)C(=O)C[C@@H](c1ccc(O)cc1)O2
inactive: all assays above

CCCCCCCCCCCCC(=O)CCCCC(=O)O
inactive: all assays above

CC(O)CC(=O)O (stereo not given)
inactive: all assays above

COc1cc2c(c(OC)c1OC)-c1c(cc3c(c1OC)OCO3)CC(C)C(C)C2 (stereo not given)
inactive: all assays above

CC(C)=CCc1c(O)cc2c(c1O)C(=O)CC(c1ccccc1)O2 (stereo not given)
inactive: all assays above

OCCN1C[C@H](O)[C@@H](O)[C@H](O)[C@@H]1CO
inactive: all assays above

CCCCCCCCOC(C)=O
inactive: all assays above

CC1=C(/C=C/C(C)=C/C=C/C(C)=C/C=C/C=C(C)/C=C/C=C(\C)C=O)C(C)(C)CCC1
inactive: all assays above

NC(=O)c1ncn([C@@H]2O[C@H](CO)[C@@H](O)[C@@H]2O)c1O
inactive: all assays above

CC1=C(C=O)C(C)(C)CCC1
inactive: all assays above

CC1(C)O[C@@H]1COc1c2ccoc2cc2oc(=O)ccc12
inactive: all assays above

COc1cc(CCc2ccccc2)c(C(=O)O)c(O)c1C/C=C(/C)CCC=C(C)C
inactive: all assays above

COc1cc2cc(Oc3ccc4ccc(=O)oc4c3)c(=O)oc2cc1OC1OC(COC(=O)CC(C)(O)CC(=O)O)C(O)C(O)C1O (stereo not given)
inactive: all assays above

CC(C)CCCCCCCCCCCCC(=O)NCC(=O)NC1C(O)C(O)C(Nc2ncnc3nc[nH]c23)OC1C(O)CO (stereo not given)
inactive: all assays above

COc1cc2c(cc1O)[C@@H]1Cc3cc(O)c(OC)cc3[C@H](C2)N1C
inactive: all assays above

CCC(C)SSC(C)CC (stereo not given)
inactive: all assays above

O=C(O)c1ccco1
inactive: all assays above

COc1ccc([C@@H]2CC(=O)c3c(O)cc(O[C@@H]4O[C@H](CO)[C@@H](O)[C@H](O)[C@H]4O[C@@H]4O[C@@H](C)[C@H](O)[C@@H](O)[C@H]4O)cc3O2)cc1
inactive: all assays above
